Inconclusive results are not listed. Values without a mark were called inactive. Calls of active or inactive are those of the source. The call rests on the fitted dose curve; in most records, active means well fitted cell-killing curve with a large enough effect in the repeat runs; inconclusive means weak or mixed curves, or effect the other way; inactive means flat fitted curve, though single readings scatter.
Experiment: cAMP Responsive Elements (CRE) small molecule antagonists, cell-based qHTS assay: qHTS cell viability counter screen (AID 2060913); further: nearly all actives have a fitted effect of over 40% in size
Settings: CRE-bla HEK293T viability, CellTiter-Glo luminescence, 5 h; series mostly up to 92.4 µM; viability change, negative = cytotoxic: at the top concentration
Text: U.S. Tox21 Program National Center for Advancing Translational Sciences [NCATS] Division of Preclinical Innovation [DPI] U.S. Environmental Protection Agency [EPA] National Institutes of Environmental Health Sciences [NIEHS] National Toxicology Program [NTP] U.S. Food and Drug Administration [FDA] Tox21 Assay Overview: CREB (cyclic-AMP Responsive Element Binding Protein) is a cellular transcription factor. It binds to certain DNA sequences called cAMP Responsive Elements (CRE) and regulates the transcription of the genes. […] This cell line can be used to find agonists/antagonists of the cyclic AMP signaling pathway. The activation of the report gene under culture conditions can be detected by fluorescence intensity. This cell line has been used to screen the Tox21 10K compound library to identify agonists that induce oxidative stress. The cytotoxicity of the Tox21 compound library against the CRE-bla cell line was tested in parallel by measuring the cell viability using CellTiter-Glo assay (Promega, Madison, WI) in the same wells.
Tox21 Assay Protocol Summary: CRE-bla Hek 293T cells were suspended in assay medium (DMEM containing 10% dialyzed FBS, 0.1 mM NEAA, 1 mM sodium pyruvate and 25 mM HEPES) and dispensed at 2,000 cells/4 uL /well into 1536-well black wall/clear bottom plates using a Multidrop Combi (ThermoFisher Scientific, Waltham, MA) dispenser. After the assay plates were incubated at 37 C/5% CO2 for 18 hrs, 23 nL of compounds dissolved in DMSO, positive controls or DMSO only was transferred to the assay plate by a pintool workstation (Kalypsys, San Diego, CA), followed by addition of 1 uL of 1.25uM NKH477 (0.25 uM as final concentration) in assay medium using a Flying Reagent Dispenser (Aurora Discovery, San Diego, CA). The plates were incubated at 37 C and 5% CO2 for 3 hrs. Then 1 uL of LiveBLAzer B/G FRET substrate (Invitrogen, Carlsbad, CA) was added to each well using Bioraptr Flying Reagent Dispenser (FRD, Aurora Discovery, San Diego, CA). The plates were incubated at room temperature for 2 h, then fluorescence intensities were measured using an Envision plate reader (PerkinElmer, Shelton, CT) at Excitation 405nm, Emission 460nm and 530nm. The % activity was determined from the ratio of 460nm/530nm. For cell viability readout that measures cytotoxicity, 4 uL /well of CellTiter-Glo reagent was added into the assay plates using Bioraptr FRD. After 30 min incubation at room temperature, the luminescence intensity in the assay plates was measured using a ViewLux (PerkinElmer, Shelton, CT) plate reader.
On the % scale 0 is the no-effect control and ±100 the full control effect; potency means the concentration at half of the fitted maximal effect.

Compound | viability change, negative = cytotoxic | Potency
CC[C@H]1C[C@@H]2C[C@H]3c4[nH]c5ccc(OC)cc5c4CCN(C2)[C@@H]13 | -2.75% | –
C=C1C[C@@H]2[C@H](CC[C@]3(C)C(=O)CC[C@@H]23)[C@@]2(C)C=CC(=O)C=C12 | 2.46% [at 42.5 µM] | –
CC(C)Oc1cc(-n2nc(C(C)(C)C)oc2=O)c(Cl)cc1Cl | -15.5% | –
O=[N+]([O-])c1ccc(Nc2ccccc2)cc1 | -14.1% | –
CC(C)(C)NCC(O)c1ccccc1Cl (stereo not given) | -4.51% [at 42.5 µM] | –
Cc1ccc2nc3sc(=O)sc3nc2c1 | 10.1% [at 18.9 µM] | –
CN(C)CCc1ccc(O)cc1 | 7.44% [at 42.5 µM] | –
OC(Cn1cncn1)(c1ccc(F)cc1)c1ccccc1F (stereo not given) | -7.51% | –
CC(Cl)(Cl)C(=O)O | – | inactive
O=S(=O)(c1ccc(Cl)cc1)c1ccc(Cl)cc1 | -11.8% | –
O=Cc1ccc2c(c1)OCO2 | -0.71% | –
C=C(C)CCl | – | inactive
Nc1ccc(-c2ccccc2)cc1 | – | inactive
N#CN=C1SCCN1Cc1ccc(Cl)nc1 | 5.62% | –
S=C=S | 6.15% | –
CCCCON=O | -11.2% | –
Oc1cc(Cl)c(Cl)cc1Cl | – | inactive
CCCCCCCCCC[N+](C)(C)CCCCCCCCCC | – | 30.6 µM (active)
C#C[C@]1(O)CC[C@H]2[C@@H]3CCC4=CC(=O)CCC4=C3C=C[C@@]21CC | -6.44% [at 42.5 µM] | –
COC(=O)c1ccccc1CS(=O)(=O)NC(=O)Nc1nc(OC)cc(OC)n1 | 2.07% | –

Compound | viability change, negative = cytotoxic | Potency
O=C1OC(c2ccc(O)c(S(=O)(=O)O)c2)(c2ccc(O)c(S(=O)(=O)O)c2)c2c(Br)c(Br)c(Br)c(Br)c21 | 3.13% [at 42.5 µM] | –
CC1OC(C)OC(C)O1 (stereo not given) | – | inactive
CCNCC | – | inactive
ClCc1ccccc1CCl | -4.93% | –
Cn1[nH]nnc1=S | -6.92% | –
CCC(C)Br (stereo not given) | 0.473% | –
CC(C)(C)c1cc(O)ccc1O | – | inactive
O=C(NCc1cccnc1)Nc1ccc([N+](=O)[O-])cc1 | 0.257% | –
CNC(=O)O/N=C(\C)SC | -1.31% | –
C[C@]12C=CC3=C4CCC(=O)C=C4CC[C@H]3[C@@H]1CC[C@@H]2O | – | inactive
CCCCP(CCCC)CCCC | -6.44% | –
II | -15.9% | –
COc1ccc2c(c1OC)C(=O)O[C@H]2[C@@H]1c2cc3c(cc2CCN1C)OCO3 | -7.57% [at 42.5 µM] | –
C[N+](C)=CCl | 1.75% | –
CN(C)C(=O)Oc1cc(OC(=O)N(C)C)cc(C(O)CNC(C)(C)C)c1 (stereo not given) | 3.61% [at 42.5 µM] | –
BrCCCCBr | 1.97% | –
CCCCn1cc[n+](C)c1 | – | inactive
COC1=CC(=O)O[C@@H](/C=C/c2ccccc2)C1 | 1.8% | –
CC(C)=C[C@@H]1[C@@H](C(=O)OCc2coc(Cc3ccccc3)c2)C1(C)C | – | inactive
O=C(Nc1ccc2[nH]ccc2c1)c1cc2cc(F)ccc2n1Cc1cccc(F)c1 | -17.1% | –

From PubChem BioAssay (Tox21)
